Consider 37 compounds from PubChem BioAssay (NCI).

Molecules are shown by their SMILES. About 83,000 compounds went through this panel and 20% of them were active in at least one assay; those are over-represented in the sample as a whole.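 Cell lines were cultured in 96-well plates, exposed to a single compound concentration, and assessed for percent growth 48 hours later.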 A number with no mark means an inactive call. Calls of active or inactive are those of the source. How the source made its calls: active means growth percent below 10; inactive means the rest.

The first experiment has as its system NCI-H460 lung. Description: NCI-60 one-dose screen, 48 h (100 = growth as untreated, 0 = no growth, -100 = all killed). The conditions noted are these: 10 µM unless noted.
For the compound `CO[C@H](C(=O)O)[C@@H]1Cc2cc3cc(OC4CC(OC5CC(O)C(O)C(C)O5)C(O)C(C)O4)c(C)c(O)c3c(O)c2C(=O)[C@H]1OC1CC(OC2CC(OC3CC(C)(O)C(O)C(C)O3)C(O)C(C)O2)C(O)C(C)O1` (some centres undefined), the growth is 11.2%.

Consider `O=C(Nc1ccc(Cl)cc1)Nc1nccs1`, for which the growth is 21%.

With `CCn1cnc2c(Nc3cccc(Cl)c3)nc(N[C@@H]3CCCC[C@@H]3N)nc21`, the growth was 1.68% (active).

As to `C[C@]12CC[C@H]3[C@@H](CC4SC(N)=NC45C/C(=N/NC(N)=O)CC[C@]35C)[C@@H]1CCC2=O` (some centres undefined), the growth was -38.7% (active).

In the case of `Fc1ccc(N2COOC3(OOC2)C2CC4CC(C2)CC3C4)cc1`, the growth is 101%.

For the compound `C[C@@]1(CCCCCCCCCc2ccc(O)cc2)C[C@]2(C)OC(=O)C[C@@H]2OO1`, the growth is 108%.

As for `[Cl][Hg][n]1c(-c2ccco2)nc2ccccc21`, the growth is 96.4%.

For the compound `CN1C(=O)N[C@H]2[C@@H]3NC(=O)c4ccc(Br)n4[C@@H]3C[C@]21O`, the growth was -10.6% (active).

Take `C=CC[PH+](c1ccccc1)c1ccccc1.C=CC[PH+](c1ccccc1)c1ccccc1.[Cl][Pt][Cl]`: the growth was 91.9%.

With `CC[C@H](C)[C@H](NC(=O)C12CC(NC(C)=O)(C1)C2)C(=O)N(C)[C@H](C[C@@H](OC(C)=O)c1nc(C(=O)N[C@@H](Cc2ccccc2)C[C@H](C)C(=O)OC)cs1)C(C)C`, the growth was 3.12% (active).

`O=C1C=C(N2C3C4CCC(C4)C32)C(=O)C=C1c1ccccc1` (centres undefined): the growth is 90.2%.

On to `CCn1c2ccccc2c2cc(C(=O)c3cccc4c3CCCN4)ccc21`, for which the growth was 101%.

In the case of `Nc1cc2nc3ccccc3nc2cc1N`, the growth is 95.7%.

With `CCOC(=O)C(Cc1ccc(N(CCCl)CCCl)cc1)NC(=O)C(CC(C)C)NC(C)=O` (centres undefined), the growth is 1.65% (active).

As to `COC(=O)CCc1c[nH]c2ccc(N(CCCl)CCCl)cc12`, the growth is 17.4%.

`Clc1cccc(Cl)c1Cl`: the growth is 107%.

As to `COc1cc([N+](=O)[O-])c2nc(C)ccc2c1[N+](=O)[O-]`, the growth is 115%.

As to `O=C(CC1(O)C(=O)N(Cc2ccccc2)c2ccc(F)cc21)c1ccc(C(=O)NCC2CCC3(CC2)OOC2(CCCCC2)OO3)cc1` (centres undefined), the growth is -51.8% (active).

In the case of `O=C(CCl)c1ccc([N+](=O)[O-])o1`, the growth was 76.3%.

Turning to `C[S+]1C=Cc2ccccc2C1c1ccc(Cl)cc1` (centres undefined), the growth was 99.6%.

Take `COC(=O)[C@@H](C)C[C@H](Cc1ccc2ccccc2c1)NC(=O)c1csc([C@@H](C[C@H](C(C)C)N(C)C(=O)[C@@H](NC(=O)[C@H]2CCCCN2C)C(C)C)OC(C)=O)n1`: the growth was 24.2%.

Turning to `O=P(N1CC1)(N1CC1)N1CCc2ccccc21`, the growth is 63.3%.

As for `O=C1Nc2ccccc2C2c3cccn3-c3ccccc3CN12` (centres undefined), the growth was 43.7%.

Regarding `COC(=O)[C@@]1(O)C[C@H]2O[C@]1(C)n1c3ccccc3c3c4c(c5c6ccccc6n2c5c31)C(=O)NC4`, the growth is -72.8% (active).

On to `NC(=S)c1cn(C2OC(CO)C(O)C2O)c2ncnc(N)c12` (centres undefined), for which the growth is 3.97% (active).

On to `CC[C@H](C)[C@H](NC(=O)c1cccn1C)C(=O)N(C)[C@H](C[C@@H](OC(C)=O)c1nc(C(=O)N[C@@H](Cc2ccccc2)C[C@H](C)C(=O)OC)cs1)C(C)C`, for which the growth was 6.58% (active).

As for `OCc1ccc2c(c1)OCO2`, the growth is 103%.

With `C[n+]1c(/C=C/c2ccc(N(CCCl)CCCl)cc2)sc2ccccc21`, the growth is 20.7%.

Take `ClCCN(CCCl)Cc1ccc(Nc2ccnc3cc(Cl)ccc23)cc1`: the growth was 2.98% (active).

Take `Fc1ccc2c(c1)c(-c1nc(-c3c[nH]c4ncccc34)cs1)cn2CCN1CCOCC1`: the growth is 59.8%.

For `COc1cc2c(=O)n(C3CCCCCCC3)c3c4cc[nH]c4ncc3c2cc1OC`, the growth was 13.6%.

For the compound `Cn1cc(-c2csc(-c3cn(CCN4CCOCC4)c4ccc(F)cc34)n2)c2cccnc21`, the growth was 44.6%.

On to `O=C(CC1(O)C(=O)Nc2ccc(Br)cc21)c1ccc(C(=O)NCC2CCC3(CC2)OOC2(CCCCC2)OO3)cc1` (centres undefined), for which the growth is 36.4%.

Regarding `COc1cc(/C=N/C2=C(C#N)C(c3ccco3)c3c(c4cc(C)ccc4oc3=O)O2)cc(OC)c1OC` (centres undefined), the growth was 103%.

Take `CC1(C)N=C(N)N=C(N)N1c1ccc(CCCCc2ccc(Cl)c(S(=O)(=O)F)c2)c(Cl)c1`: the growth is 16.3%.

On to `CC12CCC3C(CCC4Cc5[nH]c6ccccc6c5CC43C)C1CCC2O` (centres undefined), for which the growth is 5.72% (active).

For `COC(=O)[C@@H](C)C[C@H](Cc1ccccc1)NC(=O)c1csc([C@@H](C[C@H](C(C)C)N(C)C(=O)[C@@H](NC(=O)[C@H]2CCCCN2C)C(C(F)(F)F)C(F)(F)F)OC(C)=O)n1`, the growth is 5.59% (active).

A further experiment deals with HOP-92 NSCLC. The description is as above. To be noted: 10 µM unless noted.
For the compound `CO[C@H](C(=O)O)[C@@H]1Cc2cc3cc(OC4CC(OC5CC(O)C(O)C(C)O5)C(O)C(C)O4)c(C)c(O)c3c(O)c2C(=O)[C@H]1OC1CC(OC2CC(OC3CC(C)(O)C(O)C(C)O3)C(O)C(C)O2)C(O)C(C)O1` (some centres undefined), the growth was 24.7%.

On to `O=C(Nc1ccc(Cl)cc1)Nc1nccs1`, for which the growth is 38.6%.

For the compound `CCn1cnc2c(Nc3cccc(Cl)c3)nc(N[C@@H]3CCCC[C@@H]3N)nc21`, the growth is -9.78% (active).

In the case of `C[C@]12CC[C@H]3[C@@H](CC4SC(N)=NC45C/C(=N/NC(N)=O)CC[C@]35C)[C@@H]1CCC2=O` (some centres undefined), the growth was 46.6%.

With `Fc1ccc(N2COOC3(OOC2)C2CC4CC(C2)CC3C4)cc1`, the growth is 29%.

`C[C@@]1(CCCCCCCCCc2ccc(O)cc2)C[C@]2(C)OC(=O)C[C@@H]2OO1`: the growth is 82.7%.

For `[Cl][Hg][n]1c(-c2ccco2)nc2ccccc21`, the growth is 116%.

For the compound `CN1C(=O)N[C@H]2[C@@H]3NC(=O)c4ccc(Br)n4[C@@H]3C[C@]21O`, the growth is -9.65% (active).

With `C=CC[PH+](c1ccccc1)c1ccccc1.C=CC[PH+](c1ccccc1)c1ccccc1.[Cl][Pt][Cl]`, the growth is 16%.

On to `CC[C@H](C)[C@H](NC(=O)C12CC(NC(C)=O)(C1)C2)C(=O)N(C)[C@H](C[C@@H](OC(C)=O)c1nc(C(=O)N[C@@H](Cc2ccccc2)C[C@H](C)C(=O)OC)cs1)C(C)C`, for which the growth is 19.9%.

Turning to `O=C1C=C(N2C3C4CCC(C4)C32)C(=O)C=C1c1ccccc1` (centres undefined), the growth is 96.9%.

Take `CCn1c2ccccc2c2cc(C(=O)c3cccc4c3CCCN4)ccc21`: the growth was 101%.

For `Nc1cc2nc3ccccc3nc2cc1N`, the growth was 97.8%.

On to `CCOC(=O)C(Cc1ccc(N(CCCl)CCCl)cc1)NC(=O)C(CC(C)C)NC(C)=O` (centres undefined), for which the growth was 24.6%.

On to `COC(=O)CCc1c[nH]c2ccc(N(CCCl)CCCl)cc12`, for which the growth was 84.4%.

In the case of `Clc1cccc(Cl)c1Cl`, the growth was 113%.

Consider `COc1cc([N+](=O)[O-])c2nc(C)ccc2c1[N+](=O)[O-]`, for which the growth was 96.3%.

For `O=C(CC1(O)C(=O)N(Cc2ccccc2)c2ccc(F)cc21)c1ccc(C(=O)NCC2CCC3(CC2)OOC2(CCCCC2)OO3)cc1` (centres undefined), the growth was -71.8% (active).

`O=C(CCl)c1ccc([N+](=O)[O-])o1`: the growth is -56% (active).

For `C[S+]1C=Cc2ccccc2C1c1ccc(Cl)cc1` (centres undefined), the growth is -54.5% (active).

As to `COC(=O)[C@@H](C)C[C@H](Cc1ccc2ccccc2c1)NC(=O)c1csc([C@@H](C[C@H](C(C)C)N(C)C(=O)[C@@H](NC(=O)[C@H]2CCCCN2C)C(C)C)OC(C)=O)n1`, the growth was -5.09% (active).

On to `O=P(N1CC1)(N1CC1)N1CCc2ccccc21`, for which the growth was 115%.

`O=C1Nc2ccccc2C2c3cccn3-c3ccccc3CN12` (centres undefined): the growth is 29.7%.

Consider `COC(=O)[C@@]1(O)C[C@H]2O[C@]1(C)n1c3ccccc3c3c4c(c5c6ccccc6n2c5c31)C(=O)NC4`, for which the growth was -44.3% (active).

Take `NC(=S)c1cn(C2OC(CO)C(O)C2O)c2ncnc(N)c12` (centres undefined): the growth was -4.97% (active).

As for `CC[C@H](C)[C@H](NC(=O)c1cccn1C)C(=O)N(C)[C@H](C[C@@H](OC(C)=O)c1nc(C(=O)N[C@@H](Cc2ccccc2)C[C@H](C)C(=O)OC)cs1)C(C)C`, the growth is 22.4%.

For `OCc1ccc2c(c1)OCO2`, the growth is 97.3%.

For the compound `C[n+]1c(/C=C/c2ccc(N(CCCl)CCCl)cc2)sc2ccccc21`, the growth is 61.9%.

In the case of `ClCCN(CCCl)Cc1ccc(Nc2ccnc3cc(Cl)ccc23)cc1`, the growth is -4.98% (active).

For the compound `Fc1ccc2c(c1)c(-c1nc(-c3c[nH]c4ncccc34)cs1)cn2CCN1CCOCC1`, the growth was 18.8%.

For `COc1cc2c(=O)n(C3CCCCCCC3)c3c4cc[nH]c4ncc3c2cc1OC`, the growth was 46.2%.

`Cn1cc(-c2csc(-c3cn(CCN4CCOCC4)c4ccc(F)cc34)n2)c2cccnc21`: the growth is 27.2%.

On to `O=C(CC1(O)C(=O)Nc2ccc(Br)cc21)c1ccc(C(=O)NCC2CCC3(CC2)OOC2(CCCCC2)OO3)cc1` (centres undefined), for which the growth was -46.3% (active).

For the compound `COc1cc(/C=N/C2=C(C#N)C(c3ccco3)c3c(c4cc(C)ccc4oc3=O)O2)cc(OC)c1OC` (centres undefined), the growth is 59.4%.

With `CC1(C)N=C(N)N=C(N)N1c1ccc(CCCCc2ccc(Cl)c(S(=O)(=O)F)c2)c(Cl)c1`, the growth is -0.0536% (active).

Turning to `CC12CCC3C(CCC4Cc5[nH]c6ccccc6c5CC43C)C1CCC2O` (centres undefined), the growth was 63.4%.

Regarding `COC(=O)[C@@H](C)C[C@H](Cc1ccccc1)NC(=O)c1csc([C@@H](C[C@H](C(C)C)N(C)C(=O)[C@@H](NC(=O)[C@H]2CCCCN2C)C(C(F)(F)F)C(F)(F)F)OC(C)=O)n1`, the growth was 12.4%.
